In PubChem BioAssay (NCATS):
Records with an inconclusive call do not appear. The source made the active and inactive calls. Calls follow the shape of the dose curve; as a rule, active = well fitted cell-killing curve with a large enough effect; inconclusive = small, poorly fitted or top-dose-only effect, or effect the other way; inactive = no such curve, though single readings can be large or run the other way.

test: Quantitative High-Throughput drug screen in 47 multiple myeloma cell lines against the NCATS MIPE library collection: H1112_PLB cell viability assay (AID 1918967; also: nearly all actives have a fitted effect of over 30% in size); settings: H1112 myeloma cells viability, ATP luminescence, 48 h; series mostly up to 45.8 µM
Method in brief: (§1)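 Relative luminescence from CellTiter-Glo served as the viability signal, referenced to DMSO-treated (100%) and cell-free medium (0%) controls. Treatment lasted 48 hours at 37C with 500 cells per well.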
Potency is read from the fitted curve at half-maximal effect.

Compound | Potency
c1ccc(CCCN2CCN(CCOC(c3ccccc3)c3ccccc3)CC2)cc1 | 26.4 µM (active)
N=c1c2c(-c3ccccc3)c(-c3ccccc3)n(Cc3ccccc3)c2ncn1C1CCC(O)CC1 (configuration not stated) | 6.62 µM (active)
O=C1CCC[C@@H]2[C@H]3CCCN4CCC[C@@H](CN12)[C@@H]34 | inactive
CC(=O)Nc1ccc(OC[C@](C)(O)C(=O)Nc2ccc([N+](=O)[O-])c(C(F)(F)F)c2)cc1 | inactive
CC(C)(O)C(=O)Nc1ccc([N+](=O)[O-])c(C(F)(F)F)c1 | 9.35 µM (active)
CCCC[N+]1(C)[C@H]2CC(OC(=O)[C@H](CO)c3ccccc3)C[C@H]1[C@H]1O[C@H]12 (some centres not stated) | inactive
Clc1ccccc1C(c1ccccc1)(c1ccccc1)n1cccn1 | inactive
CCCCCC[C@H]1C(=O)O[C@H](C)[C@H](NC(=O)c2cccc(NC=O)c2O)C(=O)O[C@@H](C)[C@@H]1OC(=O)CC(C)C | 0.132 µM (active)
CC=C(C)C(=O)O[C@H]1C(C)=C2[C@@H]3OC(=O)[C@@](C)(O)[C@@]3(O)[C@@H](OC(=O)CCC)C[C@](C)(OC(C)=O)[C@@H]2[C@@H]1OC(=O)CCCCCCC | 0.526 µM (active)
N#C[C@H](O[C@@H]1O[C@H](CO[C@@H]2O[C@H](CO)[C@H](O)[C@H](O)[C@H]2O)[C@H](O)[C@H](O)[C@H]1O)c1ccccc1 | 26.4 µM (active)
CN1CCN(c2ccc([N+](=O)[O-])c3no[n+]([O-])c23)CC1 | 23.5 µM (active)
CC1=NN=C(c2ccc(N)cc2)c2cc3c(cc2C1)OCO3 | inactive
O=[N+]([O-])c1ncc[nH]1 | inactive
COC[C@H]1OC(=O)c2coc3c2[C@@]1(C)C1=C(C3=O)[C@@H]2CC[C@H](O)[C@@]2(C)C[C@@H]1OC(C)=O | 1.05 µM (active)
C[C@]12Cc3cn[nH]c3C[C@@H]1CC[C@@H]1[C@H]2CC[C@@]2(C)[C@H]1CC[C@]2(C)O | inactive
O=C(NCC1CCOCC1)c1cnc(Nc2ccc(Cl)cc2Cl)nc1C(F)(F)F | 5.9 µM (active)
COc1ccc(C(=O)c2c(C)n(CCN3CCOCC3)c3cc(I)ccc23)cc1 | 16.6 µM (active)
CC(O)=C(C#N)C(=O)Nc1cc(Br)ccc1Br | 0.935 µM (active)
C[C@]12CC[C@@H]3[C@@H](CCC4=CC(=O)CC[C@@H]43)[C@@H]1CC[C@@H]2OC(=O)CCc1ccccc1 | inactive
C=C[C@@H]1CN2CCC1C[C@H]2[C@H](O)c1ccnc2ccccc12 (some centres not stated) | 13.2 µM (active)
CC(C)[C@H]1C(=O)N[C@H](CO)Cc2c[nH]c3cccc(c23)N1C | inactive
Cc1c(N)nc([C@H](CC(N)=O)NC[C@@H](N)C(N)=O)nc1C(=O)N[C@H](C(=O)N[C@@H](C)[C@H](O)[C@@H](C)C(=O)N[C@@H](C(=O)NCCc1nc(-c2nc(C(=O)NCCC[S+](C)C)cs2)cs1)[C@@H](C)O)C(O[C@H]1O[C@H](CO)[C@H](O)[C@@H](O)[C@@H]1O[C@H]1O[C@H](CO)[C@@H](O)[C@H](OC(N)=O)[C@H]1O)c1cnc[nH]1 (some centres not stated) | 5.9 µM (active)
C[C@H]1CCCC=CC2C[C@H](O)C[C@@H]2[C@H](O)C=CC(=O)O1 (some centres not stated) | inactive
CC(C)(C)c1cc(C=C(C#N)C#N)cc(Br)c1O | 16.6 µM (active)
CC[C@H]1C=CC=CC[C@@H](C)[C@H](O)[C@@](C)(O)C(=O)[C@@H](C)[C@H](O)[C@@H](C)C(=O)[C@@H](C)[C@H](O)[C@@H](C)C=CC(=O)O[C@@H]2[C@@H](C)[C@H](CC1)O[C@]1(CC[C@H](C)[C@H](C[C@@H](C)O)O1)[C@H]2C | 0.0053 µM (active)
Cc1c(C(=O)c2cccc3ccccc23)c2cccc3c2n1[C@H](CN1CCOCC1)CO3 | 23.5 µM (active)
C[C@]12CC[C@H]3[C@@H](CCC4=CC(=O)CC[C@@]43C)[C@H]1CC[C@H]2O | inactive
O=C(Oc1ccc([N+](=O)[O-])cc1)N1CCC(C(O)(c2ccc3c(c2)OCO3)c2ccc3c(c2)OCO3)CC1 | 10.5 µM (active)

test: Quantitative High-Throughput drug screen in 47 multiple myeloma cell lines against the NCATS MIPE library collection: Karpas25_ECACC cell viability assay (AID 1918968; also: nearly all actives have a fitted effect of over 35% in size); settings: Karpas25 myeloma viability, CellTiter-Glo ATP, 48 h; series mostly up to 45.8 µM
Method in brief: as §1

Compound | Potency
c1ccc(CCCN2CCN(CCOC(c3ccccc3)c3ccccc3)CC2)cc1 | 10.5 µM (active)
N=c1c2c(-c3ccccc3)c(-c3ccccc3)n(Cc3ccccc3)c2ncn1C1CCC(O)CC1 (configuration not stated) | 4.18 µM (active)
CC(C)(O)C(=O)Nc1ccc([N+](=O)[O-])c(C(F)(F)F)c1 | 9.35 µM (active)
CCCC[N+]1(C)[C@H]2CC(OC(=O)[C@H](CO)c3ccccc3)C[C@H]1[C@H]1O[C@H]12 (some centres not stated) | inactive
COC1=C[C@@H]2[C@@H]3Cc4ccc(OC)c(O)c4[C@]2(CCN3C)CC1=O | 2.96 µM (active)
C=C1C[C@H]2[C@H]3CCC(=O)[C@@]3(C)CC[C@@H]2[C@@]2(C)C=CC(=O)C=C12 | 16.6 µM (active)
CN[C@@H]1Cc2cccc3[nH]c(=O)n(c23)C1 | inactive
CCCCCC[C@H]1C(=O)O[C@H](C)[C@H](NC(=O)c2cccc(NC=O)c2O)C(=O)O[C@@H](C)[C@@H]1OC(=O)CC(C)C | 0.166 µM (active)
CC=C(C)C(=O)O[C@H]1C(C)=C2[C@@H]3OC(=O)[C@@](C)(O)[C@@]3(O)[C@@H](OC(=O)CCC)C[C@](C)(OC(C)=O)[C@@H]2[C@@H]1OC(=O)CCCCCCC | 0.0833 µM (active)
N#C[C@H](O[C@@H]1O[C@H](CO[C@@H]2O[C@H](CO)[C@H](O)[C@H](O)[C@H]2O)[C@H](O)[C@H](O)[C@H]1O)c1ccccc1 | 18.7 µM (active)
CN1CCN(c2ccc([N+](=O)[O-])c3no[n+]([O-])c23)CC1 | 18.7 µM (active)
CC1=NN=C(c2ccc(N)cc2)c2cc3c(cc2C1)OCO3 | inactive
C[C@]12CC[C@H]3[C@@H](CCC4=CC(=O)CC[C@@]43C)[C@H]1CC[C@H]2OC(=O)CCC1CCCC1 | inactive
COC[C@H]1OC(=O)c2coc3c2[C@@]1(C)C1=C(C3=O)[C@@H]2CC[C@H](O)[C@@]2(C)C[C@@H]1OC(C)=O | 0.264 µM (active)
C[C@]12Cc3cn[nH]c3C[C@@H]1CC[C@@H]1[C@H]2CC[C@@]2(C)[C@H]1CC[C@]2(C)O | inactive
O=C(NCC1CCOCC1)c1cnc(Nc2ccc(Cl)cc2Cl)nc1C(F)(F)F | 4.69 µM (active)
COc1ccc(C(=O)c2c(C)n(CCN3CCOCC3)c3cc(I)ccc23)cc1 | 18.7 µM (active)
C[C@]12CC[C@@H]3[C@@H](CCC4=CC(=O)CC[C@@H]43)[C@@H]1CC[C@@H]2OC(=O)CCc1ccccc1 | inactive
C[C@H]1CCCC=CC2C[C@H](O)C[C@@H]2[C@H](O)C=CC(=O)O1 (some centres not stated) | inactive
C[C@](O)(COc1ccc(C#N)cc1)C(=O)Nc1ccc(C#N)c(C(F)(F)F)c1 | 18.7 µM (active)
CC(C)(C)c1cc(C=C(C#N)C#N)cc(Br)c1O | 3.72 µM (active)
CC[C@H]1C=CC=CC[C@@H](C)[C@H](O)[C@@](C)(O)C(=O)[C@@H](C)[C@H](O)[C@@H](C)C(=O)[C@@H](C)[C@H](O)[C@@H](C)C=CC(=O)O[C@@H]2[C@@H](C)[C@H](CC1)O[C@]1(CC[C@H](C)[C@H](C[C@@H](C)O)O1)[C@H]2C | 0.001 µM (active)
Cc1c(C(=O)c2cccc3ccccc23)c2cccc3c2n1[C@H](CN1CCOCC1)CO3 | 14.8 µM (active)
C[C@]12CC[C@H]3[C@@H](CCC4=CC(=O)CC[C@@]43C)[C@H]1CC[C@H]2O | inactive
